Reference: PubChem BioAssay AID504848 (National Center for Advancing Translational Sciences (NCATS), 2011)
Screen size: about 2,300 compounds; about 1,400 (61%) were called active. Roughly 29% stayed inconclusive and do not appear here. The call rests on the fitted dose curve; in most records, active means well fitted inhibition curve with a large enough effect; inconclusive means small, poorly fitted or top-dose-only effect, or effect the other way; inactive means no such curve, though single readings can be large or run the other way. So high a share suggests a set chosen from earlier hits. Some of the results follow.

Assay: Confirmation screen for delayed death inhibitors of the malarial parasite plastid, 96 hour incubation; further: nearly all actives have a fitted effect of over 60% in size
Details: P. falciparum luciferase growth in erythrocytes; series mostly up to 28.7 µM
Outline: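 Two-generation (96 h, 37 C) exposure of P. falciparum carrying an integrated firefly luciferase reporter in erythrocytes, 0.1% parasitemia and 2% hematocrit final, Albumax-supplemented RPMI. Luminescence decrease measures growth inhibition.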
Potency means the concentration at half of the fitted maximal effect.

Row | Structure (SMILES) | Potency
1 | CC1CCN(C(=O)C2CCCN(c3ncnc4c3nc3n4CCCCC3)C2)CC1 (stereo not given) | 11.2 µM (active)
2 | CCc1nnc(NC(=O)CSc2ncnc3c2cnn3-c2ccc(OC)cc2)s1 | 12.6 µM (active)
3 | CCOc1ccc(C2C3=C(Nc4nc(N)[nH]c(=O)c42)c2ccccc2C3=O)cc1 (stereo not given) | 10 µM (active)
4 | CCCSc1ccc(-c2nn(-c3ccccc3)cc2/C=C(/C#N)C(=O)NCCCOC)cc1 | 4.47 µM (active)
5 | Cc1nn(C(C)C(=O)NCCC2=CCCCC2)c(=O)c2nn(-c3ccccc3)c(C)c12 (stereo not given) | 11.2 µM (active)
6 | Cc1c(O)ccc2c(CN(C)Cc3ccccc3)cc(=O)oc12 | 12.6 µM (active)
7 | CCCCC1(c2ccc(F)cc2)NC(=O)N(CC(=O)N2CCN(C(=O)c3ccco3)CC2)C1=O (stereo not given) | 12.6 µM (active)
8 | COc1cccc2sc(Nc3nnc(-c4ccccc4Cl)o3)nc12 | inactive
9 | O=C(O)c1ccccc1NS(=O)(=O)c1cccc(-n2sc3ccccc3c2=O)c1 | 12.6 µM (active)
10 | CCCCOc1ccc(NC2=NC3(CCCC3)N=C(N)N2)cc1 | 0.708 µM (active)
11 | COc1cc(CNC2CCCCCCC2)ccc1OCC(N)=O | 12.6 µM (active)
12 | Oc1ccc(-c2n[nH]c(=S)n2-c2ccc3c(c2)OCCO3)c(O)c1 | 0.355 µM (active)
13 | CC(C)C(=O)N1CCN(c2ccc(NC(=O)c3ccco3)cc2Cl)CC1 | 6.31 µM (active)
14 | Cc1cc(Br)ccc1NC(=O)CNC(=O)Cn1ncc(Cl)c(Cl)c1=O | 11.2 µM (active)
15 | CCOC(=O)Cn1nnnc1C(CC)N(Cc1cccs1)Cc1cc2ccc(OC)cc2[nH]c1=O (stereo not given) | 12.6 µM (active)
16 | COc1ccc(/C=C2\CC/C(=C\c3ccc(OC)c(OC)c3)C2=O)cc1OC | 14.1 µM (active)
17 | COc1cccc(Nc2ccc(N3CCCCC3)cc2)c1OC | 0.355 µM (active)
18 | CC(=O)Nc1ccc(OCc2cccc3ccccc23)cc1 | 7.94 µM (active)
19 | NC1=NC[C@@H](Cc2ccc(O)cc2)N1CCc1cccc(F)c1 | 3.98 µM (active)
20 | CCc1ccc(NC(=O)CN(c2cc(C)cc(C)c2)S(=O)(=O)c2c(C)[nH]c(=O)[nH]c2=O)cc1 | 12.6 µM (active)
21 | O=C(Nc1ccccc1SCC1CSc2nc3ccccc3c(=O)n21)c1ccccc1 (stereo not given) | 12.6 µM (active)
22 | COc1cc(C(C)=O)ccc1OCC(O)CN1CCN(c2cc(C)cc(C)c2)CC1 (stereo not given) | 14.1 µM (active)

Row | Structure (SMILES) | Potency
23 | Cn1nccc1C(=O)N1CCc2c([nH]c3ccccc23)C1c1ccc(F)cc1 (stereo not given) | 6.31 µM (active)
24 | COc1ccccc1OCC(=O)NNc1c2ccccc2nc2ccccc12 | 5.01 µM (active)
25 | Cc1c(Cc2ccccc2)c(=O)oc2cc(OC(C)C(=O)NCC3CCC(C(=O)O)CC3)c(Cl)cc12 (stereo not given) | 10 µM (active)
26 | Oc1ccc(Cl)cc1CNc1cnc2ccccc2c1 | 11.2 µM (active)
27 | Cc1cccc(C)c1OCCn1nc(C(=O)O)c2ccccc2c1=O | inactive
28 | CCCC1O[C@@H]2CC3C4CCC5=CC(=O)C=C[C@]5(C)C4C(OC(C)=O)C[C@]3(C)[C@]2(C(=O)COC(C)=O)O1 (stereo not given in full) | 1.41 µM (active)
29 | C=CCN(CC=C)C(=O)C1CCN(S(=O)(=O)c2ccc(N3CCCC3=O)cc2)CC1 | 5.01 µM (active)
30 | Cn1c(=O)n(Cc2ccccc2)c(=O)c2c1nc1n2CCN1Cc1ccco1 | 7.94 µM (active)
31 | COc1cccc(-c2sc3ccc(OC)cc3c2-c2cc(F)cc(OC)c2)c1 | 10 µM (active)
32 | N#Cc1ccccc1S(=O)(=O)N1CCC(C(=O)NCc2ccccc2CN2CCCC2)CC1 | 14.1 µM (active)
33 | COc1cc2cc(CN(Cc3cccs3)C(=S)Nc3ccc(C)cc3)c(=O)[nH]c2cc1OC | 10 µM (active)
34 | CC(=O)OC[C@H]1O[C@@H](n2ncc(=O)[nH]c2=O)[C@H](OC(C)=O)[C@@H]1OC(C)=O | inactive
35 | NCCCNc1nc(N)c([N+](=O)[O-])c(NC2CCCCC2)n1 | 2.82 µM (active)
36 | COc1cc(/C=C/C(=O)c2ccc(C)cc2)ccc1OCC#N | 12.6 µM (active)
37 | Cc1cc(Cl)cc(C)c1OCCn1ccnc1 | 11.2 µM (active)
38 | Cc1ccc(S(=O)(=O)Nc2cccc3cccnc23)c([N+](=O)[O-])c1 | 3.98 µM (active)
39 | Cc1ccc(CS(=O)(=O)Cc2ccc(C(=O)NC3CCCC3)o2)cc1 | 10 µM (active)
40 | CCC(=O)c1ccc(OCC(=O)NCC2(N3CCCCC3)CCCCC2)cc1 | 14.1 µM (active)
41 | CCn1c2ccccc2c2c3ncc4cccn4c3ccc21 | 14.1 µM (active)
42 | Cc1onc(-c2c(Cl)cccc2Cl)c1C(=O)NC1CCCCC1 | 11.2 µM (active)
43 | COc1ccc(C)cc1N(CC(=O)Nc1ccc(S(=O)(=O)N2CCCC2)cc1)S(C)(=O)=O | 8.91 µM (active)
44 | Cc1ccc(C2C3=C(CC(C)(C)CC3=O)N=C3c4ccccc4C(=O)C32)cc1 (stereo not given) | 7.08 µM (active)

Row | Structure (SMILES) | Potency
45 | CCC(=O)NC(=S)Nc1ccc(NC(=O)c2ccc(C)c([N+](=O)[O-])c2)cc1 | 10 µM (active)
46 | Cc1ccc(Cn2c(C)nc3c(c2=O)c2nc4ccccc4nc2n3Cc2ccco2)cc1 | 5.01 µM (active)
47 | CCC1CN(C(=O)N2CCC(C(=O)NCc3cccc(OC)c3OC)CC2)c2cc(C)ccc2O1 (stereo not given) | 11.2 µM (active)
48 | CC(C)(C)C(=O)/C(=C\c1cccc([N+](=O)[O-])c1)n1cncn1 | 10 µM (active)
49 | Cc1c(NC(=O)c2ccc(Cl)c(S(=O)(=O)N3CCCCC3)c2)c(=O)n(-c2ccccc2)n1C | 10 µM (active)
50 | CC(Oc1ccc(Br)cc1)C(=O)N1CCN(c2ccccn2)CC1 (stereo not given) | 12.6 µM (active)
51 | COc1ccc(C(=O)/C(=C\c2ccco2)N2C=CC=CC2=C(C#N)C#N)cc1 | 15.8 µM (active)
52 | CCOC(=O)CCC(=O)Nc1ncnc2c1C(c1ccccc1)c1c(ccc3ccccc13)O2 (stereo not given) | 7.94 µM (active)
53 | COc1cccc(C(=O)/C=C/c2ccc(OCC#N)c(OC)c2)c1 | 3.98 µM (active)
54 | Cc1ccc(-n2c(-c3ccc(Cl)cc3)c[n+]3c2CCC3)cc1 | 0.0398 µM (active)
55 | CC(=O)c1c(C)[nH]c(C(=O)COC(=O)COc2ccccc2F)c1C | inactive
56 | CCCCNC(=O)c1onc(CSc2cccc3ccccc23)c1C(=O)O | inactive
57 | COc1ccccc1CCC(=O)N1CCN(S(=O)(=O)c2cc(C(F)(F)F)ccc2Cl)CC1 | 11.2 µM (active)
58 | CC(C)(C)NC(=O)CSc1nnc(-c2ccccc2)c(-c2ccccc2)n1 | 14.1 µM (active)
59 | C=C1CCC2[C@](C)(CO)[C@H](O)CC[C@@]2(C)[C@@H]1C/C=C1\C(=O)OC[C@H]1O (stereo not given in full) | 11.2 µM (active)
60 | CCc1nn(CCCC(=O)NCc2ccccc2C)c(=O)c2cc3occc3n12 | 7.08 µM (active)
61 | Cc1cccc(Oc2nc3ccccn3c(=O)c2/C=C(\C#N)C(=O)NC2CCS(=O)(=O)C2)c1C (stereo not given) | 12.6 µM (active)
62 | CC(C)C(=O)NC(=S)Nc1ccc(S(=O)(=O)NC2CCCCC2)cc1 | inactive
63 | Cc1oc(/C=N/NS(=O)(=O)c2ccccc2)cc1Br | inactive
64 | COc1cccc(NC(=O)CSc2ccc3nnc(CCNC(=O)c4ccccc4)n3n2)c1 | inactive
65 | CC(C)C(=O)NCCSc1c[nH]c2ccccc12 | 3.98 µM (active)
66 | COc1cccc(CNC(=O)c2cc3oc4ccccc4c3n2C)c1OC | inactive

Row | Structure (SMILES) | Potency
67 | NC(=O)COc1ccc(NC(=O)CC23CC4CC(CC(C4)C2)C3)cc1 | 11.2 µM (active)
68 | COc1ccc(NC(=O)CCCn2cc([N+](=O)[O-])cn2)cc1 | inactive
69 | NC(=O)C1CCN(CC(=O)Nc2cccc(C(=O)Nc3cccc(C(F)(F)F)c3)c2)CC1 | 1.12 µM (active)
70 | Cc1oc(=O)c(NC(=O)c2ccc(Cl)cc2)cc1C(=O)c1ccccc1 | inactive
71 | O=S(=O)(c1ccc(Cl)c(NC(=S)N/N=C/c2ccc(O)cc2)c1)N1CCOCC1 | 5.01 µM (active)
72 | CC(C)(C)OC(=O)[C@H]1[C@H](c2ccc([N+](=O)[O-])cc2)C2(C(=O)c3ccccc3C2=O)C2c3ccccc3C=NN21 (stereo not given in full) | 5.01 µM (active)
73 | CO[C@H](C(=O)[C@@H](O)[C@@H](C)O)C1Cc2cc3cc(O[C@H]4C[C@@H](O[C@H]5C[C@@H](O)[C@H](O)[C@@H](C)O5)[C@@H](O)[C@@H](C)O4)c(C)c(O)c3c(O)c2C(=O)[C@H]1O[C@H]1C[C@@H](O[C@H]2C[C@@H](O[C@H]3C[C@](C)(O)[C@H](O)[C@@H](C)O3)[C@H](O)[C@@H](C)O2)[C@H](O)[C@@H](C)O1 (stereo not given in full) | 0.562 µM (active)
74 | CCOC(=O)c1cnc2c(C)c(Cl)ccc2c1NCCCN1CCOCC1 | 0.282 µM (active)
75 | O=C(O)c1ccc(O)cc1O | 2.51 µM (active)
76 | CCc1ccc(C2c3[nH]c4ccccc4c3CCN2C(=O)c2cc(C)nn2C)cc1 (stereo not given) | 3.55 µM (active)
77 | CCc1ccccc1Nc1nc(N)nc(COC(=O)CCC(=O)c2ccc(F)cc2)n1 | 2.51 µM (active)
78 | CSC1=NC(C)(C)C=C(/C=C/c2c(Cl)cccc2Cl)N1 | 10 µM (active)
79 | COc1ccc(Cl)cc1NC(=O)C1Cc2cc(S(=O)(=O)N3CCCC3)ccc2N1C(C)=O (stereo not given) | 11.2 µM (active)
80 | OC1(c2cccs2)CN(c2ccc(Br)cc2)C2=[N+]1CCCS2 (stereo not given) | 8.91 µM (active)
81 | O=C1C(=O)c2ccccc2C(O)=C1c1cccc([N+](=O)[O-])c1 | 10 µM (active)
82 | Cc1noc(C)c1C(=O)Nc1nc(-c2ccc(F)cc2)cs1 | inactive
83 | O=C(Nc1ccncc1)c1ccc(Cl)c(S(=O)(=O)N2CCCC2)c1 | 8.91 µM (active)
84 | Cc1c(/C=N/Nc2nc3ccccc3[nH]2)c2ccccc2n1C | 0.891 µM (active)
85 | CC(=O)NC(=S)Nc1ccccc1C(=O)NC1CCCCC1 | 12.6 µM (active)
